The text below walks through data of PubChem BioAssay.

Activity calls are given as the source filed them.

The subject of experiment [1] is Plasmodium falciparum Sir2 (PF13_0152, Sir2A). The experiment is described as follows: Plasmodium falciparum Sir2A binding compounds – biochemical, small-molecule microarray, 635 nm fluorescence, primary screen (AID 1098).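 Note: score merges spot fluorescence intensity with its signal-to-noise ratio.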 As to conditions: fluorescence 635 nm, higher = more signal.
The nature of experiment [2]: probe aDKK1 binding to arrayed compounds – biochemical, biotinylated probe, 635/667 nm fluorescence, primary screen (AID 1099).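 Note: score merges 667nm spot fluorescence with signal to noise across triplicate slides.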 As to conditions: small-molecule microarray, higher = more signal.
The nature of experiment [3]: probe aCHRDL2 binding to arrayed compounds – biochemical, biotinylated probe, 635/667 nm fluorescence, primary screen (AID 1100). As to conditions: small-molecule microarray, higher = more signal.
Experiment [4] is described as follows: change in splice reporter luminescence, either direction, cell-based, HEK293, spliceosome inhibition project, primary screen (AID 1101).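 Note: HEK293 cells carrying a splicing-competent luciferase reporter gene; test concentration not given here.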 As to conditions: HEK293 splicing luciferase reporter, 24 h, higher = more signal, called active from +8 up or from −8 down. For orientation: A reporter such as luciferase makes a cellular process visible.
Experiment [5] concerns the target Fibroblast growth factor 10 (Homo sapiens) (UniProt O15520). The experiment is described as follows: compounds binding fibroblast growth factor 10 – biochemical, small-molecule microarray, 635 nm fluorescence, primary screen (AID 1102). As to conditions: FGF10 binding, fluorescence 635 nm, higher = more signal.
For experiment [6], the system named is glycogen synthase kinase-3 (GSK3A per assay name; protocol says GSK3B). The experiment is described as follows: compounds binding glycogen synthase kinase-3 – biochemical, small-molecule microarray, 635 nm fluorescence, GSK3A, primary screen (AID 1103). Note: the record names both GSK3A and GSK3B. As to conditions: fluorescence 635 nm, higher = more signal.
Experiment [7] concerns the target Epidermal growth factor receptor (Homo sapiens) (UniProt P00533). The experiment is described as follows: compounds binding epidermal growth factor receptor – biochemical, small-molecule microarray, 635 nm fluorescence, primary screen (AID 1104).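 Note: score merges 667 nm emission intensity with spot signal to noise over triplicate slides.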 As to conditions: EGFR binding, higher = more signal.
Experiment [8] deals with Follistatin-related protein 3 (Homo sapiens) (UniProt O95633). Nature of the experiment: compounds binding follistatin-related protein 3 – biochemical, small-molecule microarray, 635 nm fluorescence, primary screen (AID 1105).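 Note: score merges emission near 667 nm and signal to noise per printed spot across three slides.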 As to conditions: FSTL3 binding, higher = more signal.
Experiment [9] has as its target Dickkopf-related protein 1 (Homo sapiens) (UniProt O94907). Nature of the experiment: small molecules binding DKK1 protein – biochemical, small-molecule microarray, 635 nm fluorescence scan, primary screen (AID 1106).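 Note: score merges emission near 667 nm with signal to noise over three replicate slides.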 As to conditions: higher = more signal.
Experiment [10] concerns Inhibin beta A chain (activin A). The experiment is described as follows: small molecules binding activin A – biochemical, small-molecule microarray, 635 nm fluorescence scan, primary screen (AID 1107).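 Note: mouse activin A protein probed at 4.33 µg/mL on printed slides; score merges bound-protein fluorescence near 667 nm with spot signal-to-noise.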 As to conditions: INHBA, higher = more signal.
For experiment [11], the system named is Human papillomavirus type 1a protein E7 (residues 44-93). Nature of the experiment: small molecules binding HPV E7 44-93 – biochemical, small-molecule microarray, residues 44-93, 635 nm fluorescence, primary screen (AID 1108).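 Note: E7 fragment applied at 1 µg/mL in TBST for 1 h at 4 C; score combines spot fluorescence with its signal to noise ratio.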 As to conditions: fluorescence 635 nm, higher = more signal.
Experiment [12] is described as follows: hepatitis C replication reporter changes, two-sided – Huh7 cells, luciferase reporter, HCV replication inhibitor project, primary screen (AID 1109).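 Note: huh7 hepatoma cells harbouring a luciferase neomycin HCV replicon reporter; luciferase luminescence as measure of HCV replicon replication; test concentration not given here.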 As to conditions: Huh7 HCV replicon luciferase reporter, 48 h; higher = more signal.
In experiment [13] the target is Left-right determination factor 2 (Homo sapiens) (UniProt O00292). Nature of the experiment: small molecules binding LEFTY2 protein – biochemical, small-molecule microarray, 635 nm fluorescence scan, primary screen (AID 1110). As to conditions: higher = more signal.
For experiment [14], the target named is Calmodulin-1 (Homo sapiens) (UniProt P0DP23). The experiment is described as follows: small molecules binding calmodulin-1 with EGTA – biochemical, small-molecule microarray, Cy5-labelled CALM1, profiling panel (AID 1111).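 Note: labelled calmodulin applied in Tris saline Tween buffer holding calcium plus EGTA and DTT.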 As to conditions: Cy5-CALM1 binding fluorescence, higher = more signal.
The target is the same in experiment [15]. Nature of the experiment: small molecules binding Ca-loaded calmodulin-1 – biochemical, small-molecule microarray, Cy5-labelled CALM1, plus calcium, artefact control for SMM control-protein annotation, profiling panel (AID 1112).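 Note: score merges spot fluorescence with signal to noise from triplicate slides.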 As to conditions: Cy5-CALM1 binding fluorescence, higher = more signal.
Experiment [16] in a line: probe aWnt5a binding to arrayed compounds – biochemical, biotinylated probe, 635/667 nm fluorescence, primary screen (AID 1113).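 Note: score merges 667 nm fluorescence intensity with signal-to-noise per printed feature.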 As to conditions: small-molecule microarray, higher = more signal.
Experiment [17] is described as follows: probe aShh binding to arrayed compounds – biochemical, biotinylated probe, 635/667 nm fluorescence, primary screen (AID 1114).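 Note: probe is biotin-labelled aShh protein from a stem cell growth factor screen; measures binding of labelled protein to compounds printed on the slide; score merges feature fluorescence at 667 nm with signal-to-noise.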 As to conditions: small-molecule microarray, higher = more signal.
The nature of experiment [18]: probe aNog binding to arrayed compounds – biochemical, biotinylated probe, 635/667 nm fluorescence, primary screen (AID 1115).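 Note: probe is biotinylated aNog protein used at 0.15 µg/mL for 1 h at 4 C; z-score combines 667 nm fluorescence of each spot with its signal to noise.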 As to conditions: small-molecule microarray, higher = more signal.
The target of experiment [19] is Torsin-1A-interacting protein 1 (Homo sapiens) (UniProt Q5JTV8). Nature of the experiment: compound microarray binding of lysate hLAP1 – cell lysate, small-molecule microarray, COS7 lysate, 635/667 nm fluorescence, primary screen (AID 1116). As to conditions: 635 nm fluorescence, higher = more signal.
Experiment [20] concerns the target Alpha-bungarotoxin (Bungarus multicinctus) (UniProt P60615). The experiment is described as follows: compounds binding labelled alpha-BTX control protein – biochemical, small-molecule microarray, Alexa647 label, 635/667 nm fluorescence, artefact control for SMM control protein annotation, profiling panel (AID 1117). As to conditions: alpha-BTX-A647 binding fluorescence, higher = more signal.

Follistatin-related protein 3 (Homo sapiens), sequence (O95633 whole entry, looked up): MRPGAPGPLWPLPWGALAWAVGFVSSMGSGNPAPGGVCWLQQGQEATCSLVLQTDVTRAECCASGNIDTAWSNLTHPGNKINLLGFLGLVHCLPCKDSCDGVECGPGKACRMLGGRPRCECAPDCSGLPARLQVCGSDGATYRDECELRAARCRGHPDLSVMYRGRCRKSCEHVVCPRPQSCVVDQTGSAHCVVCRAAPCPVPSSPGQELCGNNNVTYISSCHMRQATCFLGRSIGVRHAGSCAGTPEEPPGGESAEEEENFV
Epidermal growth factor receptor (Homo sapiens), sequence (P00533 whole entry, looked up): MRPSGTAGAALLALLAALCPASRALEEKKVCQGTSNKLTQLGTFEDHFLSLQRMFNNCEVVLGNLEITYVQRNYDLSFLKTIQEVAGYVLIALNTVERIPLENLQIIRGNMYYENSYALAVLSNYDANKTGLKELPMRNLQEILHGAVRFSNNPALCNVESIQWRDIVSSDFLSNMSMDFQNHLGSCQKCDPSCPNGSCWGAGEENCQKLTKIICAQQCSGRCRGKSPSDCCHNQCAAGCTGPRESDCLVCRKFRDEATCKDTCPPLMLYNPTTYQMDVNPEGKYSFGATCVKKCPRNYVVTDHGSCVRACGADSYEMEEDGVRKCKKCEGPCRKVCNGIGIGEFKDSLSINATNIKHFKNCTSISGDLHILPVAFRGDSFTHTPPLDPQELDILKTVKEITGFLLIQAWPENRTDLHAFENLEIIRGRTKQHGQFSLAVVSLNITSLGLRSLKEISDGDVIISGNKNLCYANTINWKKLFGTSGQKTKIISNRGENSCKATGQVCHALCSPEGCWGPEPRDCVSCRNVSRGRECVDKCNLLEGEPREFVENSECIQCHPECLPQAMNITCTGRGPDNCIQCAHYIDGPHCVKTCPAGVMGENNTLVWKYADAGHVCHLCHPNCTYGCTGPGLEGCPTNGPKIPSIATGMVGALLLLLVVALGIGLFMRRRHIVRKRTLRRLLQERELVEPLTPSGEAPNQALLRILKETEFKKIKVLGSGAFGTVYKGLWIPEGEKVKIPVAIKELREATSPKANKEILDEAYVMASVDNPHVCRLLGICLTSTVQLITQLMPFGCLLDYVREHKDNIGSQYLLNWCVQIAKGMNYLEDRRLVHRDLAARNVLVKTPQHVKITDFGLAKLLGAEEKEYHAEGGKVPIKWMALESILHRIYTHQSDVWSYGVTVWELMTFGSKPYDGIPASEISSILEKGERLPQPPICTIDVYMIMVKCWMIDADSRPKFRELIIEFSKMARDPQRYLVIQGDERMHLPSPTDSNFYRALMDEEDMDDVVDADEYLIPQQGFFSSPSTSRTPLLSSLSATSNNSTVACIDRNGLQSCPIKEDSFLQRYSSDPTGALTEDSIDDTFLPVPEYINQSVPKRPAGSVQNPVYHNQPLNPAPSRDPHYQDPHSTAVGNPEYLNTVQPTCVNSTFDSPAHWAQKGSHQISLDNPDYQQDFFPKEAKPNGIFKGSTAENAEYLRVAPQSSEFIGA
Torsin-1A-interacting protein 1 (Homo sapiens), sequence (Q5JTV8 whole entry, looked up): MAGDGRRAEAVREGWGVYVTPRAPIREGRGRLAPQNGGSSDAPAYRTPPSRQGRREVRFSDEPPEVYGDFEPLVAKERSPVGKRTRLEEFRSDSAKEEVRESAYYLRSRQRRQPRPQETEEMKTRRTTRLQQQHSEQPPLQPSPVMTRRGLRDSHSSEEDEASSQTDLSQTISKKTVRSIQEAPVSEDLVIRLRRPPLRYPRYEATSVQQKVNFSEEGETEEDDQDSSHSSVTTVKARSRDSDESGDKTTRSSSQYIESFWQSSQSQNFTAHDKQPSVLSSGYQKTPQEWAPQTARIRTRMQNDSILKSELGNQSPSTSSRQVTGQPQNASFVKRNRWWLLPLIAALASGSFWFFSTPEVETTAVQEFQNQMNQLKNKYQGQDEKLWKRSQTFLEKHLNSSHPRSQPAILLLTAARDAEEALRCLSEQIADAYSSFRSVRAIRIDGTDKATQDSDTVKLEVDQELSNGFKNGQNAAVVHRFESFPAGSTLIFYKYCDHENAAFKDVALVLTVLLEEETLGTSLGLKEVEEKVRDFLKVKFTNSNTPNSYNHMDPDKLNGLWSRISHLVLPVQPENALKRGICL
Alpha-bungarotoxin (Bungarus multicinctus), sequence (P60615 whole entry, looked up): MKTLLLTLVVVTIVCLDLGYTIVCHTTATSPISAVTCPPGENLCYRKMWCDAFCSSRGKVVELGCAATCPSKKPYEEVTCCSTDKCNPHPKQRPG
Fibroblast growth factor 10 (Homo sapiens), sequence (O15520 whole entry, looked up): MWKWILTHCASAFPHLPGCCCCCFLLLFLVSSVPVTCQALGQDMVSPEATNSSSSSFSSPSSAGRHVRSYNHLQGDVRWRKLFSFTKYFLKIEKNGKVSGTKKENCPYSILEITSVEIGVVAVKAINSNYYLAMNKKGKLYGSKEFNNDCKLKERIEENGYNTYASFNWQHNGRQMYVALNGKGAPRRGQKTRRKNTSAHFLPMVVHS
Dickkopf-related protein 1 (Homo sapiens), sequence (O94907 whole entry, looked up): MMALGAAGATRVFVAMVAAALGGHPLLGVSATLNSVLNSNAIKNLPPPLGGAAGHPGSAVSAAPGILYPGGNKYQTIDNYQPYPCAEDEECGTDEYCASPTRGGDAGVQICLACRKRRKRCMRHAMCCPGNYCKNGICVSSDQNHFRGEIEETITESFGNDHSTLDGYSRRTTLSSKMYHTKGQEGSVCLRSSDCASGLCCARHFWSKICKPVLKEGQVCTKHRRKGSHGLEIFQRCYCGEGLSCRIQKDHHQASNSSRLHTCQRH
Left-right determination factor 2 (Homo sapiens), sequence (O00292 whole entry, looked up): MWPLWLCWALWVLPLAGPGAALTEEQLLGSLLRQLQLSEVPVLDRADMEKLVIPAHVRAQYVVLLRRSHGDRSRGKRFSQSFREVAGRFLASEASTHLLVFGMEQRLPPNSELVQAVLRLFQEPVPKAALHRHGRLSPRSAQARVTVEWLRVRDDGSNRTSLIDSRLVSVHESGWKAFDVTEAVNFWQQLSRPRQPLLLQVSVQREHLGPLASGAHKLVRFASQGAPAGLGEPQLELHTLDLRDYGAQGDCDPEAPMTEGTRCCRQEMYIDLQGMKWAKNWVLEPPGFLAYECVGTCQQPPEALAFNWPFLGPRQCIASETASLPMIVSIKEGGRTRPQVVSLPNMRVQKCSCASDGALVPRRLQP

Regarding `COc1ccc(C(O)C2C=CC3C(=O)N(C)C(=O)C3N2N2CCCCC2)cc1OCc1ccccc1` (stereo not given), the composite z-score was 0.774 in experiment [1]; 1.1 in experiment [2]; 0.851 in experiment [3]; 0.26 in experiment [5]; 0.636 in experiment [6]; -0.001 in [7]. Moreover, the composite z-score in experiment [8] is 0.371; in experiment [9] it was -0.622; in experiment [10], 0.986; in [11], 1.34; in [13] it was 0.0446; in experiment [14], 0.747. Further, the composite z-score in experiment [15] was determined as 0.738; in experiment [16] it was 0.0391; in [17], 0.462; in [18] it was 1.63; in experiment [19], 0.68; in experiment [20] it was 1.87. In addition, the z-score in experiment [4] was 0.379 (inactive); in experiment [12] it was 0.421.
`C=CC[C@@]12N=C(c3ccc(OCCCO)cc3)O[C@@H]1c1ccccc1CN(Cc1ccccc1)C2=O`: the composite z-score was 1.67 in experiment [1]; 0.761 in experiment [2]; 0.757 in experiment [3]; 0.623 in experiment [5]; 1.28 in experiment [6]; -0.0152 in [7]. In addition, the composite z-score in experiment [8] was 0.0791; in experiment [9] it was 0.191; in experiment [10] it was 1.01; in [11], 1.17; in [13], -0.397; in experiment [14] it was 1.06. Besides, the composite z-score is 0.429 in experiment [15]; -0.0403 in experiment [16]; 0.116 in [17]; 0.87 in experiment [18]; 1.08 in experiment [19]; 1.56 in experiment [20]. The values for the z-score in [4] and in experiment [12] were -0.291 (inactive) and -3.23, respectively.
`CC(=O)NCCCC[C@@H]1NC(=O)[C@@H]2C[C@H](C(=O)NCCCCCCN(C)C)[C@H](c3ccc(O)cc3)N2C1=O`: the composite z-score in experiment [1] was found to be 1.02; in [2], 0.363; in experiment [3], 0.117; in experiment [5], 1.25; in experiment [6], 1.36; in [7] it was 1.31. The composite z-score is 1.5 in experiment [8]; 1.86 in experiment [9]; 0.11 in [10]; -0.0336 in [11]; 0.73 in experiment [13]; -0.158 in [14]. Moreover, the composite z-score in [15] is -1.14; in experiment [16] it was -0.201; in experiment [17] it was 0.0712; in experiment [18], 1.01; in experiment [19] it was 1.84; in experiment [20], 1.65. The z-score in [4] was -1.45 (inactive); in [12] it was 1.08.
Turning to `CO[C@@H]1COC(=O)CC=C[C@@H](C)[C@H](OC)COC(=O)CC=C[C@H]1C`, the composite z-score in [1] was 0.816; in experiment [2], -0.628; in experiment [3], -1.4; in [5] it was 0.262; in [6] it was 0.103; in experiment [7], 0.346. In addition, the composite z-score in [8] is 0.953; in experiment [9], 1.84; in [10] it was 1.8; in experiment [11], -0.255; in experiment [13] it was 0.599; in [14] it was -0.888. In addition, the composite z-score in experiment [15] is -1.49; in experiment [16], -0.24; in experiment [17], 0.0796; in experiment [18], 0.563; in [19], -0.176; in experiment [20], -0.587. Further, the z-score in experiment [4] is 0.161 (inactive); in experiment [12], 0.353.
On to `O=C1O[C@@H](c2ccccc2)[C@@H](c2ccccc2)N2[C@@H](c3ccc(OCCO)cc3)[C@]3(C(=O)Nc4ccc(C#CCCO)cc43)[C@@H](C(=O)N3CCN(c4ncccn4)CC3)[C@H]12`, for which the composite z-score in experiment [1] worked out at 1.13; in [2] it was 0.0868; in experiment [3], 0.319; in experiment [5] it was 1.19; in [6], 0.935; in [7], 0.16. Further, the composite z-score in experiment [8] came to 1.07; in [9], 0.116; in [10], 0.666; in experiment [11], 1.44; in experiment [13] it was 0.669; in experiment [14] it was 0.732. Also, the composite z-score is 0.073 in experiment [15]; 0.0115 in experiment [16]; 0.151 in experiment [17]; -0.601 in [18]; 0.842 in experiment [19]; 1.75 in [20]. The figures for the z-score in experiment [4] and in experiment [12] were 0.952 (inactive) and -0.347, respectively.
On to `C=C(C(=O)CC[C@H](OC(=O)c1ccccc1-c1ccccc1C(=O)O)c1ccc(CO)o1)C(C)C`, for which the composite z-score was 0.75 in experiment [1]; -0.209 in [2]; -0.558 in [3]; 1.45 in experiment [5]; 0.914 in [6]; -0.0997 in [7]. The composite z-score in [8] amounted to 0.858; in experiment [9], 0.568; in experiment [10], 0.664; in experiment [11], 1.24; in experiment [13] it was 0.408; in experiment [14], 0.506. In addition, the composite z-score in experiment [15] is -0.698; in [16] it was 0.0214; in experiment [17], -0.276; in [18] it was 0.265; in experiment [19], 0.875; in experiment [20], 0.905. Moreover, the z-score in [4] was -0.107 (inactive); in [12], -1.3.
